# Laboratory results: the supplement of paper PMC4840960
# Where a name gives a salt, the structure may show the parent alone. ± gives the standard deviation of the averaged measurements.
# Tests used:
# [1] = tested on: E18 rat cortical neuron-glia co-culture; assay: fiber score / MBP score (myelination specific beyond OL differentiation) (ratio); higher = more myelination-specific MBP alignment; settings: treatment time: 8 days (DIV5-DIV13)
# How it was run: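 Papain-dissociated primary E18 rat cortical co-cultures, plated at 20,000 cells/well on poly-d-lysine/laminin 96-well plates, were exposed to library compounds at 1 or 5 µM in myelination medium between DIV5 and DIV13. Following fixation in 4 % paraformaldehyde, cultures were stained for MBP, Olig2 and DAPI, and four 10X fields per well were analysed in duplicate wells. Values are the ratio of fiber score (continuous MBP fiber length per Olig2+ nucleus) to MBP score (thresholded MBP area × intensity per Olig2+ nucleus).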
# [2] = tested on: E18 rat cortical neuron-glia co-culture; assay: myelination (MBP fiber length per Olig2+ nucleus), % of 1 µM DAPT response (DMSO = 0) (% of DAPT); higher = more myelination, active = 50 or more; settings: treatment time: 8 days (DIV5-DIV13)
# How it was run: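 Myelination, expressed as continuous straight MBP fiber length per Olig2+ nucleus, was normalised to 0.1 % DMSO as 0 and a 1 µM positive control as 100. The cultures were primary E18 rat cortical co-cultures dissociated with papain and plated at 20,000 cells/well on poly-d-lysine/laminin-coated 96-well plates. They received library compounds at 1 or 5 µM in myelination medium between DIV5 and DIV13. Analysis covered four 10X fields per well in duplicate wells after 4 % paraformaldehyde fixation and immunostaining for MBP and Olig2 with DAPI.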
SMILES,fiber score / MBP score ([1]; 1 µM),fiber score / MBP score ([1]; 5 µM),myelination ([2]; 1 µM),myelination ([2]; 5 µM)
O=C(NCCO[N+](=O)[O-])c1cccnc1 [Nicorandil],0.852,1.17,-8.12 (inactive),-1.77 (inactive)
COC(=O)C1=C(C)NC(C)=C(C(=O)OC)C1c1ccccc1[N+](=O)[O-] [Nifedipine],0.768,0.919,-18.3 (inactive),10 (inactive)
C[C@H](CCC(=O)O)[C@H]1CC[C@H]2[C@@H]3C(=O)C[C@@H]4CC(=O)CC[C@]4(C)[C@H]3CC(=O)[C@]12C [Dehydrocholic Acid],0.477,0.662,-18.3 (inactive),-14.2 (inactive)
N[C@@H](Cc1cc(I)c(Oc2ccc(O)c(I)c2)c(I)c1)C(=O)O [Triiodothyronine],0.895,1.21,-11.4 (inactive),24.8 (inactive)
COc1ccc2c(c1)c(CC(=O)O)c(C)n2C(=O)c1ccc(Cl)cc1 [Indomethacin],0.699,0.877,-12.4 (inactive),-7.64 (inactive)
CCN1CC(CCN2CCOCC2)C(c2ccccc2)(c2ccccc2)C1=O (stereo not drawn) [Doxapram],0.83,0.769,-10.9 (inactive),-11 (inactive)
CC(COc1ccccc1)N(CCCl)Cc1ccccc1 (stereo not drawn) [Phenoxybenzamine],0.774,0.918,-14.4 (inactive),0.385 (inactive)
CO[C@H]1/C=C/O[C@@]2(C)Oc3c(C)c(O)c4c(c3C2=O)C2=NC3(CCN(CC(C)C)CC3)NC2=C(NC(=O)/C(C)=C\C=C\[C@H](C)[C@H](O)[C@@H](C)[C@@H](O)[C@@H](C)[C@H](OC(C)=O)[C@@H]1C)C4=O [Rifabutin],0.967 ± 0.41,0.734 ± 0.12,-2.92 (inactive),-11.2 (inactive)
CC(=O)Nc1nnc(S(N)(=O)=O)s1 [Acetazolamide],0.846,0.99,-4.45 (inactive),-1.11 (inactive)
Cc1sc(N)c(C(=O)c2cccc(C(F)(F)F)c2)c1C,0.681,0.698,-18.7 (inactive),-12 (inactive)
CC(C)(C)C(O)/C=C/c1ccc2c(c1)OCO2 (stereo not drawn) [Stiripentol],0.738,0.84,-11.3 (inactive),-6.09 (inactive)
COc1ccc2[nH]c([S@@+]([O-])Cc3ncc(C)c(OC)c3C)nc2c1 [Esomeprazole],0.799,0.979,-10.5 (inactive),4.81 (inactive)
Cn1c(=O)c2nc[nH]c2n(C)c1=O [Theophylline],0.93,0.671,-7.88 (inactive),-20.2 (inactive)
CCCC(CCC)C(=O)O [Valproic Acid],0.837,0.944,-6.19 (inactive),-3.27 (inactive)
CC(=O)OCC(CCn1cnc2cnc(N)nc21)COC(C)=O [Famciclovir],0.681,0.977,-22.4 (inactive),-2.76 (inactive)
C[C@@H]1C[C@H]2[C@@H]3C[C@H](F)C4=CC(=O)C=C[C@]4(C)[C@@]3(F)[C@@H](O)C[C@]2(C)[C@@]1(O)C(=O)SCF [Fluticasone],0.729,0.694,-47.4 (inactive),-24.8 (inactive)
C/C(=C\C(=O)OCCCCCCCCC(=O)O)C[C@@H]1OC[C@H](C[C@@H]2O[C@H]2[C@@H](C)[C@H](C)O)[C@@H](O)[C@H]1O [Mupirocin],0.423,0.41,-12.7 (inactive),-11.7 (inactive)
CN1[C@@H]2CC[C@H]1C[C@@H](OC(=O)c1c[nH]c3ccccc13)C2 [Tropisetron],0.706,0.562,-47.4 (inactive),-53.9 (inactive)
CCCOc1ccc(C(=O)OCCN(CC)CC)cc1N [Proxymetacaine],1.15,0.433,13.3 (inactive),-12.1 (inactive)
O=C(O[C@H]1[C@H](Oc2ccccc2COC(=O)C2(O)C=CCCC2=O)O[C@H](CO)[C@@H](O)[C@@H]1O)c1ccccc1 (stereo partly drawn) [Tremulacin],0.746,2.76,-11.2 (inactive),30.4 (inactive)
NCc1ccc(S(N)(=O)=O)cc1 [Mafenide],1.07,0.912,6.37 (inactive),3.49 (inactive)
Cc1[nH]c(=O)c(C#N)cc1-c1ccncc1 [Milrinone],0.762,0.504,-7.08 (inactive),-15.7 (inactive)
COc1cc(C)nc(-n2nc(C)cc2OC)n1 [Epirizole],0.549,0.623,-20.5 (inactive),-13.2 (inactive)
CCCC(=O)O[C@]1(C(=O)COC(=O)CC)CC[C@H]2[C@@H]3CCC4=CC(=O)CC[C@]4(C)[C@H]3[C@@H](O)C[C@@]21C [Hydrocortisone buteprate],1.04,1.22,5.43 (inactive),12.1 (inactive)

SMILES,fiber score / MBP score ([1]; 1 µM),fiber score / MBP score ([1]; 5 µM),myelination ([2]; 1 µM),myelination ([2]; 5 µM)
C[C@H]1O[C@H](O[C@H]2[C@H](O)[C@@H](O)[C@@H](O[C@H]3[C@H](O)[C@@H](O)C(O)O[C@@H]3CO)O[C@@H]2CO)[C@H](O)[C@@H](O)[C@@H]1N[C@H]1C=C(CO)[C@@H](O)[C@H](O)[C@H]1O (stereo partly drawn) [Acarbose],0.856,0.99,-11.8 (inactive),-6.72 (inactive)
Cc1cc(NS(=O)(=O)c2ccc(N)cc2)no1 [Sulfamethoxazole],0.955,0.803,-3.29 (inactive),-5.03 (inactive)
NS(=O)(=O)Cc1noc2ccccc12 [Zonisamide],0.789,0.799,-33.9 (inactive),-30.8 (inactive)
OCCOCCN1CCN(C(c2ccccc2)c2ccc(Cl)cc2)CC1 (stereo not drawn) [Hydroxyzine pamoate salt],0.154,0.28,-6.65 (inactive),-24.4 (inactive)
CN(C)CCC(c1ccc(Cl)cc1)c1ccccn1 (stereo not drawn) [Chlorpheniramine],0.721 ± 0.13,0.471 ± 0.094,-9.68 (inactive),-17.7 (inactive)
COc1cc2nc(N(C)CCCNC(=O)C3CCCO3)nc(N)c2cc1OC (stereo not drawn) [Alfuzosin],0.472,0.636,-57.9 (inactive),-36.4 (inactive)
CSc1nc2cc(Cl)c(Oc3cccc(Cl)c3Cl)cc2[nH]1 [Triclabendazole],0.682,0.685,-23.9 (inactive),-18.7 (inactive)
OC(CCN1CCCC1)(c1ccccc1)C1CCCCC1 (stereo not drawn) [Procyclidine],1.03,1.05,-4.99 (inactive),11.6 (inactive)
NS(=O)(=O)c1cc(C(=O)O)c(NCc2ccco2)cc1Cl [Furosemide],0.894,0.97,-9.91 (inactive),-6.31 (inactive)
CO[C@H]1/C=C/O[C@@]2(C)Oc3c(C)c(O)c4c(O)c(c5c(nc6cc(C)ccn65)c4c3C2=O)NC(=O)/C(C)=C\C=C\[C@H](C)[C@H](O)[C@@H](C)[C@@H](O)[C@@H](C)[C@H](OC(C)=O)[C@@H]1C [Rifaximin],0.779,0.73,-4.06 (inactive),-12 (inactive)
C[C@@H](O)[C@H]1C(=O)N2C(C(=O)O)=C(S[C@@H]3CN[C@H](C(=O)N(C)C)C3)[C@H](C)[C@H]12 [Meropenem],0.99,0.804,2.11 (inactive),-19.5 (inactive)
Cc1c(O)cccc1C(=O)N[C@@H](CSc1ccccc1)[C@H](O)CN1C[C@H]2CCCC[C@H]2C[C@H]1C(=O)NC(C)(C)C [Nelfinavir],0.779,0.634,-42.1 (inactive),-44.3 (inactive)
CN(C)CCCN1c2ccccc2Sc2ccc(Cl)cc21 [Chlorpromazine],1.04,1.17,8.68 (inactive),-2.13 (inactive)
CN1CCN(C2=Nc3cc(F)ccc3Cc3ccccc32)CC1 [Fluperlapine],1.15,0.587,6.96 (inactive),-12.9 (inactive)
COc1ccccc1OCCNCC(O)COc1cccc2[nH]c3ccccc3c12 (stereo not drawn) [Carvedilol],0.762,0.794,-38.4 (inactive),-16.8 (inactive)
Nc1nc(=O)c2nc(CNc3ccc(C(=O)N[C@@H](CCC(=O)O)C(=O)O)cc3)cnc2[nH]1 [Folic acid],0.994,0.627,-5.35 (inactive),-17.3 (inactive)
CCC1(c2ccccc2)C(=O)NCNC1=O [Primidone],0.952,1.03,3.26 (inactive),-3.74 (inactive)
NC1CCN(c2nc3c(cc2F)c(=O)c(C(=O)O)cn3-c2ccc(F)cc2F)C1 (stereo not drawn) [Tosufloxacin],0.855,0.665,-12.3 (inactive),-14.4 (inactive)
CC(=O)O[C@@]12CO[C@@H]1C[C@H](O)[C@@]1(C)C(=O)[C@H](O)C3=C(C)[C@@H](OC(=O)[C@H](O)[C@@H](NC(=O)OC(C)(C)C)c4ccccc4)C[C@@](O)([C@@H](OC(=O)c4ccccc4)[C@H]21)C3(C)C [Docetaxel],1.59,1.62,263 (active),257 (active)
COc1ccc(/C=C/C(=O)Nc2ccccc2C(=O)O)cc1OC [Tranilast],0.857,0.89,-12.7 (inactive),-4.27 (inactive)
CNCC[C@@H](Oc1ccccc1C)c1ccccc1 [Atomoxetine],0.774,0.721,-18.6 (inactive),-17.2 (inactive)
C#C[C@]1(OC(C)=O)CC[C@H]2[C@@H]3CCC4=CC(=O)CC[C@@H]4[C@H]3CC[C@@]21C [Norethisterone acetate],0.907,0.989,-8.44 (inactive),-6.86 (inactive)
C#C[C@]1(O)CC[C@H]2[C@@H]3CCc4cc(OC)ccc4[C@H]3CC[C@@]21C [Mestranol],0.724,0.298,-6.5 (inactive),-18 (inactive)
